# Measured values taken from PubChem BioAssay AID504613 (National Center for Advancing Translational Sciences (NCATS), 2011).
# Activity calls are given as the source filed them.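 The calls were made as follows: active = clear growth inhibition over 72 hours in leukemia cell lines carrying a fused MLL gene, giving a fitted IC50; inactive = the rest.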
# Experiment: Confirmation of Inhibitors Targeting the Menin-MLL Interaction in MLL Related Leukemias: Confirmation in an MLL leukemia cell growth assay
# Conditions: MV4-11 MLL-AF4 leukemia growth, MTT absorbance, 72 h; series mostly up to 50 µM
# Source text: qHTS Assay for Inhibitors Targeting the Menin-MLL Interaction in MLL Related Leukemias NIH Chemical Genomics Center [NCGC] NIH Molecular Libraries Probe Centers Network [MLPCN] MLPCN Grant: MH084875-01A1 Assay Submitter (PI): Jolanta Grembecka, Tomasz Cierpicki, University of Virginia Translocations of the MLL (Mixed Lineage Leukemia) gene are frequently found in human leukemias affecting both children and adults. Fusion of MLL to one of more than 60 genes results in generation of oncogenic proteins upregulating Hox genes, which are vital to blood cell development. Patients harboring fusion of the MLL gene suffer from aggressive leukemias and respond poorly to available therapies. All of the oncogenic fusion proteins have a preserved N-terminal fragment of MLL that has been identified to interact with menin. It has been recently discovered that association with menin is critical to the leukemogenic activity of the MLL fusion oncoproteins. […] We have developed and optimized a fluorescence polarization-based assay for the identification of Menin-MLL inhibitors. […]
# Inhibition of cell proliferation in the MLL leukemia cells: MV4-11 (MLL-AF4), ML-2 (MLL-AF6) KOPN-8 (MLL-ENL) induced by compound measured after 72h treatment, as detected by the MTT cell viability assay. […] Plates were read for absorbance at 570 nm using a PHERAstar BMG microplate reader. […]
row,Compound,IC50
1,N#Cc1ccc(OCCCN2CCC(C(O)(c3ccccc3)C3CCCC3)CC2)cc1 (configuration not stated),12.8 µM (active)
2,N#Cc1ccc(OCCCN2CCC(C(O)c3ccccc3)CC2)cc1 (configuration not stated),inactive
